Most compounds without a hit are left out; they make up all but 4.9% or so of the library.
Mdm2-MdmX inh = disrupts the human Mdm2-MdmX interaction | SaOS-2 split-luciferase Mdm2/MdmX complementation, luminescence | inhibition, % at 8 µM | 330,000 tested, 3% active;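 active = inhibition of at least 50% at 8 µM in the primary screen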
CSC inhib = blocks cancer stem cells; cancer stem cell-like cells viability, luminescence; inhibition, % at 7.5 µM; 300,000 tested, 1.1% active; in the data active = inhibition above about 75%; inconclusive = no clear call, values can overlap the other calls; tested in HMLE shEcad cells
Calb FLC = C. albicans growth modulation with fluconazole; C. albicans CaCi-2 (fluconazole-resistant clinical isolate) + fluconazole, Alamar Blue growth, 48 h; growth inhibition, % (concentration not given with the values); 300,000 tested, 0.57% active; AID 1979;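 active = growth inhibition above about 58% in most replicates, limit read from the data, passing the limit was not always enough; inconclusive = exactly half the replicates above a set limit; inactive = most replicates below a set limit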;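 also: all wells also contain fluconazole at 8 µg/ml as a sub-toxic cotreatment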
Beta apoptosis = blocks beta cell apoptosis; INS-1E cytokine-induced death, ATP luminescence, 48 h; percent of positive-control rescue, neutral wells zero; protection from apoptosis, % (test concentration not listed); 300,000 tested, 0.8% active; AID 435005;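 active = Every replicate reaches about 75%, or at least half do and their mean reaches it too, limit read from the data; inconclusive = At least half of replicates reach the limit but their mean does not; inactive = Under half of replicates reach the limit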;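 also: higher means more ATP so stronger rescue from cytokine killing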
PP5 primary = PP5 (human) phosphatase inhibition. P53041. purified PP5c, OMFP substrate fluorescence. inhibition, % at 6.7 µM. 320,000 tested, 0.18% active;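 active = inhibition above the campaign's mean inhibition across all tested compounds plus 3 SD, cut at about 9.5% in these data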
Target sequence (P53041 whole entry, looked up): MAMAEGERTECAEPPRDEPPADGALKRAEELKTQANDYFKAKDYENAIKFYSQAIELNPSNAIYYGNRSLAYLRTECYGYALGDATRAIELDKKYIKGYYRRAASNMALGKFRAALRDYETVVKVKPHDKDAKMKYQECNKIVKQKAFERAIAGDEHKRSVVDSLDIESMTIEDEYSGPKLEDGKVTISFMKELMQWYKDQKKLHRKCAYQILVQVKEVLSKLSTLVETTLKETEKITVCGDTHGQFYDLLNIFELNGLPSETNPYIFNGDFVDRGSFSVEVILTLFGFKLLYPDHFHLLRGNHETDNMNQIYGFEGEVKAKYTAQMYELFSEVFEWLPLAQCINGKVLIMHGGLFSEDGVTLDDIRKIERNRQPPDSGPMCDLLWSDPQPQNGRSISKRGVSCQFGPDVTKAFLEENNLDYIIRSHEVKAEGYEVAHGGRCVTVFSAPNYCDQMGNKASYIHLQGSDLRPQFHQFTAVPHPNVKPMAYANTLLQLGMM
PP1 inh = blocks human PP1-alpha phosphatase, a PP5 counter-screen. P62136. inhibition, % at 6.7 µM. 320,000 tested, 0.9% active. purified PP1alpha, OMFP fluorescence;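 active = inhibition above the mean inhibition of all tested compounds plus 3 SD, computed separately for each screening campaign, cut at about 15% in these data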
Mdm2-MdmX conf = human Mdm2/MdmX binding inhibition, confirmed | shares compounds with Mdm2-MdmX inh | luminescent assay | inhibition, % at 8 µM | 10,000 tested, 55% active | AID 489028; in the data active = inhibition above about 40%
Full FLuc ctr = full-length luciferase inhibition in Mdm2/MdmX counter-screen. shares compounds with Mdm2-MdmX inh. SaOS-2 full-length luciferase counterscreen, luminescence. inhibition, % at 8 µM. 6,200 tested, 77% active;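 active = mean inhibition at 8 µM reaching about 37%, which flags the compound as non-specific, limit read from the data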;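 also: p53-null SaOS-2 cells with luciferase driven by a doxycycline-inducible promoter; compound on cells about two nights before reading with doxycycline added after day one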
Numbers stand for hits; i = inactive; ? = inconclusive; nt = not tested or not shown; + = active, no number; ! = not confirmed by another sample.

SMILES | Mdm2-MdmX inh | CSC inhib | Calb FLC | Beta apoptosis | PP5 primary | PP1 inh | Mdm2-MdmX conf | Full FLuc ctr
c1ccc(-n2ncc3c(N4CCCCC4)ncnc32)cc1 | 51 | i | i | i | i | i | 53 | 160
Cc1c(C#N)c(NC(=O)CCl)n(Cc2ccccc2)c1C | 94 | i | 97 | i | i | i | 86 | 38
COC(=O)c1ccc(-n2nnnc2SCC(=O)Nc2ccccc2F)cc1 | i | i | i | i | i | i | nt | nt
NC1CCCCC1N=Cc1c(O)n(CCc2ccc(F)cc2)c(=O)[nH]c1=O (stereo not drawn) | nt | nt | i | nt | nt | nt | nt | nt
C=CC[C@@H](CC(=O)N(CCO)Cc1ccccc1)C(=O)NC[C@@H](OC(=O)[C@@H](CC=C)Cc1ccc(F)cc1)c1ccccc1 | 55 | i | nt | i | nt | nt | i | nt
COc1cc(CNC(=O)c2ccc3c(c2)S(=O)(=O)c2ccccc2C3=O)cc(OC)c1 | i | i | i | i | i | i | nt | nt
COc1ccc(C2c3c(ncn(CCCN4CCOCC4)c3=N)Oc3ccc4ccccc4c32)cc1OC (stereo not drawn) | 86 | i | i | i | i | i | 51 | 67
COc1ccc2cc3c(N)nn(C(=O)Cc4ccccc4OC)c3nc2c1 | 72 | i | i | i | i | i | 67 | 62
Cc1ccc(C)c(NC(=S)NC(NC(=O)N(C)C)C(Cl)(Cl)Cl)c1 (stereo not drawn) | i | i | i | i | i | i | nt | nt
O=C(Nc1cccc(Cl)c1)c1nc[nH]c1C(=O)NCCN(CCNC(=O)c1[nH]cnc1C(=O)Nc1cccc(Cl)c1)CCNC(=O)c1[nH]cnc1C(=O)Nc1cccc(Cl)c1 | 75 | nt | nt | i | nt | nt | i | nt
COc1cc(NC(=O)c2cc3cccc(OC)c3o2)cc(C(=O)Nc2cccc(C(F)(F)F)c2)c1 | 59 | i | i | i | i | i | 56 | 41
Cc1ccc(S(=O)(=O)Nc2ccc(O)c(Sc3ncn[nH]3)c2)cc1 | i | i | i | nt | i | i | nt | nt
O=C(CN1C(=O)NC2(CCCC2)C1=O)N1CCc2ccccc2C1 | i | i | i | i | i | i | nt | nt
COc1nc(-c2cccc([N+](=O)[O-])c2)nc2ccccc12 | i | i | i | i | i | i | nt | nt
COc1ccc(NC(=O)Cn2cnc3sc(C)c(S(=O)(=O)N4CCOCC4)c3c2=O)cc1Cl | i | i | i | i | i | i | nt | nt
O=C(Nc1ccccc1F)c1ccc(COc2ccc(Cl)cc2Cl)o1 | i | i | i | i | i | i | nt | nt
C=CCNc1nc(N)c(C(=C(C#N)C#N)c2ccc(Br)cc2)s1 | 51 | i | i | i | i | i | 42 | 88
CCN(CC)Cc1c(O)ccc2c1O/C(=C\C=C\c1ccccc1)C2=O | 98 | 109 | i | 105 | i | i | 71 | i
CCOc1ccc(-n2nnnc2SCC(=O)Nc2ccc(NC(C)=O)cc2)cc1 | 57 | i | i | i | i | i | i | nt
COC(=O)c1ccn(Cc2ccccc2Cl)n1 | nt | nt | i | nt | nt | nt | nt | nt
CC(=O)Nc1cccc(NC(=O)c2cc(-c3cccnc3)nc3ccc(Br)cc23)c1 | 68 | i | i | i | i | i | 73 | 90
CCN1CCN(Cc2ccc(NC(=O)c3ccc(C)c(NC(=O)c4c[nH]c5cc(C(F)(F)F)ccc5c4=O)c3)cc2C(F)(F)F)CC1 | 100 | 105 | i | 99 | i | i | 100 | 52
CCOC(=O)c1c(NC(=O)COc2cccc3c2CCN(CC)C3=O)sc2c1CCC2 | 60 | i | i | i | i | i | i | nt
O=C1CCCN1c1ccc(Br)cc1 | i | i | i | i | i | i | nt | nt
CC(C)(C)C(=O)/C=C/c1ccc(Oc2ccccc2)cc1 | nt | i | i | i | nt | nt | nt | nt
SMILES | Mdm2-MdmX inh | CSC inhib | Calb FLC | Beta apoptosis | PP5 primary | PP1 inh | Mdm2-MdmX conf | Full FLuc ctr
CCOc1ccc(CN(C)CC(O)COC(c2ccc(OC)cc2)c2ccc(OC)cc2)cc1 (stereo not drawn) | 59 | i | i | i | i | i | i | nt
O=C(c1ccco1)N1CCN(C(=O)C2CCCc3c2[nH]c2ccc(Cl)cc32)CC1 (stereo not drawn) | 86 | i | i | i | i | i | 67 | i
CCOC(=O)C1=C(c2ccccc2)NC(=O)NC1c1ccc(OC)cc1OC (stereo not drawn) | i | i | i | i | i | i | nt | nt
Cc1ccc(NC(=S)N(Cc2ccc(Br)cc2)Cc2ccc(C(=O)O)cc2)cc1C | i | i | i | i | i | i | nt | nt
Cc1ccccc1OCc1n(CC(=O)OC2CC(C)CCC2C(C)C)c2ccccc2[n+]1C (stereo not drawn) | 65 | i | 99! | 114 | i | i | 99 | 60
Cc1cc(Oc2ccc(-c3nnc(-c4ccccc4)o3)cc2[N+](=O)[O-])ccc1Cl | 75 | i | i | i | i | i | i | nt
CCOc1ncccc1C(=O)N(C)CC(=O)Nc1ccc(C)cc1 | i | i | i | i | i | i | nt | nt
COc1ccc(OC)c(/C=C/C(=O)NC2=NCCS2)c1 | i | i | i | i | i | i | nt | nt
COc1ccc2cc3c(N)nn(C(=O)C4CCC(C(C)(C)C)CC4)c3nc2c1 (stereo not drawn) | 94 | i | i | i | i | i | 88 | i
COc1ccc(-c2nc3ccccn3c2NC2CCCCC2)cc1SC1CCCCC1 | 70 | i | i | nt | i | i | i | nt
Cc1cc(=O)n2nc(N3CCC(C(=O)NCc4ccccc4F)CC3)sc2n1 | i | i | ? | i | i | i | nt | nt
Cc1cccnc1NC(=O)c1ccc([N+](=O)[O-])o1 | i | i | i | i | i | i | nt | nt
Cn1c(=O)oc2cc(S(=O)(=O)CCC(=O)Nc3ccccc3)ccc21 | i | i | i | i | i | i | nt | nt
Cc1cccc(-n2c(C)cc(/C=C3\C(=N)N4N=C(CC(C)C)SC4=NC3=O)c2C)c1 | i | i | i | i | i | i | nt | nt
CCOc1cccc(C(=O)Nc2cccc(-c3nnc(-c4ccc(C)cc4)o3)c2)c1 | 84 | i | i | i | i | i | i | nt
O=C(NCCc1ccc(C(F)(F)F)cc1)C1CCC(=O)N(CCCc2ccccc2)C1 (stereo not drawn) | i | i | i | i | i | i | nt | nt
O=C(CCl)Nc1cccc(S(=O)(=O)N2CCCCCC2)c1 | 98 | i | i | i | i | i | 44 | i
Cc1nc([N+](=O)[O-])cn1CC(=O)Nc1ccc([N+](=O)[O-])cc1 | i | i | i | i | i | i | nt | nt
CC(C)(C)C1CCC(CN2C(Nc3ccccc3)=NC[C@@H]2Cc2ccccc2)CC1 (stereo partly drawn) | 100 | 107 | nt | i | nt | nt | i | 47
Cc1cccn2c(=O)c3cc(C(=O)NCCN4CCOCC4)c(=N)n(CCN4CCOCC4)c3nc12 | i | nt | i | i | i | i | nt | nt
CC(C)(C)NC(=O)C(c1ccc(-c2ccccc2)cc1)N(C[C@H]1CC[C@@H]([C@@H]2CC[C@H](CO)O2)O1)C(=O)c1cccc(Cl)c1 (stereo partly drawn) | 50 | nt | nt | nt | nt | nt | i | nt
Cc1cccc2c1-c1sc(C(=O)NCCCN3CCC(C)CC3)cc1CO2 | 57 | i | i | i | i | i | i | nt
CCn1c(CNC(=O)c2ccco2)nnc1SCC(=O)Nc1cc(F)ccc1C | i | nt | i | i | i | i | nt | nt
COc1cccc(CC2(CO)CCCN(Cc3c(C)cc(C)cc3-n3cccn3)C2)c1 (stereo not drawn) | i | i | i | i | i | i | nt | nt
Cc1cc(NC(=O)CSc2nnc3c(C)cc4cc(C)c(C)cc4n23)no1 | 78 | i | i | i | i | i | i | nt
